Active and inactive are the calls of the source.
Legend:
[1] = binders of probe aFSTL3 on microarray, primary screen, stem cell growth factor project, biochemical, small-molecule microarray, fluorescence 635/667 (AID 1064); conditions: higher = more signal;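 also: measures binding of the biotinylated anti-FSTL3 antibody to printed compounds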
[2] = binders from COS7 lysate, DM2A8 probe, primary screen, torsin A project, cell lysate, small-molecule microarray, fluorescence 635/667 (AID 1065); conditions: higher = more signal, COS7 lysate expressing mutant human TOR1A
[3] = binders of probe aFGF2 on microarray, primary screen, stem cell growth factor project, biochemical, small-molecule microarray, fluorescence 635/667 (AID 1067); conditions: higher = more signal;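 also: measures binding of biotinylated aFGF2 protein to printed compounds on slides; z-score merges feature fluorescence and signal-to-noise across triplicate slides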
[4] = binders of probe aFGF10 on microarray, primary screen, stem cell growth factor project, biochemical, small-molecule microarray, fluorescence 635/667 (AID 1071); conditions: higher = more signal;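 also: score merges 667 nm spot intensity and signal to noise from triplicate slides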
[5] = target: Neurogenic locus notch homolog protein 2 (Homo sapiens) (UniProt Q04721); experiment: Notch2 binders on small-molecule microarrays, primary screen, biochemical, small-molecule microarray, 635 nm fluorescence, stem cell growth factors (AID 1073); conditions: Notch2 binding, higher = more signal
Chain of Neurogenic locus notch homolog protein 2 (Homo sapiens) (Q04721 whole entry, looked up, canonical isoform): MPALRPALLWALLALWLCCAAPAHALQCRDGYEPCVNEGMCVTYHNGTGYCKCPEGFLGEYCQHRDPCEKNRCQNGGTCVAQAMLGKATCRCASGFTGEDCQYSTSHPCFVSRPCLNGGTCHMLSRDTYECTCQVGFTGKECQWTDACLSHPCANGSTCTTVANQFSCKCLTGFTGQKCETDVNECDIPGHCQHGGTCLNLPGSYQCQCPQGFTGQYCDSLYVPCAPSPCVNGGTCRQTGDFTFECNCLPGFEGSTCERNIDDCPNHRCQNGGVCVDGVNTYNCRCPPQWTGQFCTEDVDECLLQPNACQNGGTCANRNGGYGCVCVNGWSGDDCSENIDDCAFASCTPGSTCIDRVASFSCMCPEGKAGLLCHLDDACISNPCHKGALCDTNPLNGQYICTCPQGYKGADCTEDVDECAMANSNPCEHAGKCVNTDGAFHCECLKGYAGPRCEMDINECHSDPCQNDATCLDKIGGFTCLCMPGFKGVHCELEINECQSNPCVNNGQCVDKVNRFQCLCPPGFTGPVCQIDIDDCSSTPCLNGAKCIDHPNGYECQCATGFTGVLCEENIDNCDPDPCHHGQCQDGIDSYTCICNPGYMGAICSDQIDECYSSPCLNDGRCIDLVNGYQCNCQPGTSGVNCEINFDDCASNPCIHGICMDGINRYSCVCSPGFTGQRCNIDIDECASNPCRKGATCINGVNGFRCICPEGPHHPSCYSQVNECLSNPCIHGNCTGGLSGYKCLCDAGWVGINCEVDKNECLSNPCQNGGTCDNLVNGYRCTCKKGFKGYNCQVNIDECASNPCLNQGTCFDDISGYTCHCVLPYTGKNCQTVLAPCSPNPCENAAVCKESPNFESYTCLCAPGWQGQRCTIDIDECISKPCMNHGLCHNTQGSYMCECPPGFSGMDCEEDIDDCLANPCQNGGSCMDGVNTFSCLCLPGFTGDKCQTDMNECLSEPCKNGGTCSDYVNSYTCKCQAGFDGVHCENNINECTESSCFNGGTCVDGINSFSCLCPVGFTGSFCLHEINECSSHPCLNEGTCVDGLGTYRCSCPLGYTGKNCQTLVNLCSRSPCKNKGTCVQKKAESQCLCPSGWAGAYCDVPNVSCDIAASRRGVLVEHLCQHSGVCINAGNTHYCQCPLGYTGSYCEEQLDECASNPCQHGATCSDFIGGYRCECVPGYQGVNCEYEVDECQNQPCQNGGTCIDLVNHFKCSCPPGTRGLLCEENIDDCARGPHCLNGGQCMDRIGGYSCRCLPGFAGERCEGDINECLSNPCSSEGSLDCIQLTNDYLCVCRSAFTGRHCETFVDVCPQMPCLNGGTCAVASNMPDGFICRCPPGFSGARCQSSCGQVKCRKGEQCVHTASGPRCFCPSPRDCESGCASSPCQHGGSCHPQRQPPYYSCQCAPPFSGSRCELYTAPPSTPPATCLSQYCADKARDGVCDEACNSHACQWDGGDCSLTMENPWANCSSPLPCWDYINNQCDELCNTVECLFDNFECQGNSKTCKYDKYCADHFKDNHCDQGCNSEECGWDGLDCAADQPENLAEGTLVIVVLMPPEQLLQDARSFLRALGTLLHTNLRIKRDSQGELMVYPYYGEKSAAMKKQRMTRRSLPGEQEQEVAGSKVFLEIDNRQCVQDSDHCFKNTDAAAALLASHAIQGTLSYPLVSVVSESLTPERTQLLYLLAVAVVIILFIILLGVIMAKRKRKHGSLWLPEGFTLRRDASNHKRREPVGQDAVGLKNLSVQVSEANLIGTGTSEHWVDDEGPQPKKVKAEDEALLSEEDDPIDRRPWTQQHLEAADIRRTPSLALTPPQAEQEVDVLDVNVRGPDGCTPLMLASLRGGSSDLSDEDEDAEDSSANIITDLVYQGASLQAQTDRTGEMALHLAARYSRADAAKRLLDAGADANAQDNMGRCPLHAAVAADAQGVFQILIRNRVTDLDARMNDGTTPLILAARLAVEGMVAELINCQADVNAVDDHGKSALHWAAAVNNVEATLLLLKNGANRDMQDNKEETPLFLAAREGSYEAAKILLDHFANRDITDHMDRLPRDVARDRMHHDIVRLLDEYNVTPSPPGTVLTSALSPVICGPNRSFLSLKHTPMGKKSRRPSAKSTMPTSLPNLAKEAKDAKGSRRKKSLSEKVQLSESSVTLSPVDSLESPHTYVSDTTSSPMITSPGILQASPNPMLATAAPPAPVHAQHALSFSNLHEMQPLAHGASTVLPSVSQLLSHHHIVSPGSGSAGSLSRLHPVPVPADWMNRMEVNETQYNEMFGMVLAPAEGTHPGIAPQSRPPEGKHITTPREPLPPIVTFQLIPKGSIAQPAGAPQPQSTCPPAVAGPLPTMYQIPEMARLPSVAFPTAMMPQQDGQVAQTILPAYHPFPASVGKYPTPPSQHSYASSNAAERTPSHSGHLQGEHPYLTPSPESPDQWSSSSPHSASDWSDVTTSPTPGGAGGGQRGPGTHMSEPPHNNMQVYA

[6] = target: Pro-neuregulin-1, membrane-bound isoform (Homo sapiens) (UniProt Q02297); experiment: NRG1 binders on small-molecule microarrays, primary screen, psychiatric disease protein project, biochemical, small-molecule microarray, fluorescence 635/667 (AID 1075); conditions: NRG1 binding, 635 nm fluorescence, higher = more signal;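 also: score combines 667 nm spot fluorescence with signal to noise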
Chain of Pro-neuregulin-1, membrane-bound isoform (Homo sapiens) (Q02297 whole entry, looked up, the tested form may be a part, canonical isoform): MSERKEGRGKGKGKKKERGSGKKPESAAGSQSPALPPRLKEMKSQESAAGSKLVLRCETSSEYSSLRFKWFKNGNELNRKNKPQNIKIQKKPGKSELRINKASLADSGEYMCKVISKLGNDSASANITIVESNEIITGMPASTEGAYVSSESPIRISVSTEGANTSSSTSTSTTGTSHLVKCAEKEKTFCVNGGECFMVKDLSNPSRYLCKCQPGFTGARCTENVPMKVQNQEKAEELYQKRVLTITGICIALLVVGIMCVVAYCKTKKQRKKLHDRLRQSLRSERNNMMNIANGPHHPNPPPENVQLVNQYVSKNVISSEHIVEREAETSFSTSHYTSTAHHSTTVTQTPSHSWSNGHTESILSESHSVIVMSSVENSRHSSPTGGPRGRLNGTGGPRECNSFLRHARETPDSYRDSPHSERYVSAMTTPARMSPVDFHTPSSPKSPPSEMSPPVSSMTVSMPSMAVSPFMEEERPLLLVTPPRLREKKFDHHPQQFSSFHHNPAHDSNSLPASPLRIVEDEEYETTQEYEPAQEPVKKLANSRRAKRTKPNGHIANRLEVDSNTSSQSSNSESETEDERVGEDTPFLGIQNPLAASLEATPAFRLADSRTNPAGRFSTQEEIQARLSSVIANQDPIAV

[7] = test system: Neuregulin-1 EGF-like domain; experiment: binders of neuregulin-1 EGF-like domain, primary screen, biochemical, small-molecule microarray, 635 nm fluorescence (AID 1081); conditions: small-molecule microarray binding, higher = more signal;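 also: binding of the protein to compounds printed on small-molecule microarray slides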
[8] = FRG1 promoter luciferase signal modulators, primary screen, FRG1 inhibition for FSHD, cell-based, C2C12 myotubes, firefly/Renilla luciferase, luminescence (AID 1084); conditions: higher = more signal, called active from +8 up or from −8 down
[9] = binders of probe aFST on microarray, primary screen, stem cell growth factor project, biochemical, small-molecule microarray, fluorescence 635/667 (AID 1086); conditions: higher = more signal;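 also: score merges 667 nm fluorescence with signal-to-noise of each printed compound spot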
[10] = binders of probe aHhip on microarray, primary screen, stem cell growth factor project, biochemical, small-molecule microarray, fluorescence 635/667 (AID 1087); conditions: higher = more signal;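 also: score merges spot fluorescence at 667nm with spot signal to noise ratio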
[11] = test system: PRMT1 (protein arginine N-methyltransferase 1); experiment: PRMT1 binders on small-molecule microarrays, primary screen, biochemical, small-molecule microarray, 635 nm fluorescence (AID 1088); conditions: small-molecule microarray binding, higher = more signal;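 also: binding of Prmt1 protein to compounds spotted on small-molecule microarray slides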
[12] = yeast growth modulation, basal conditions, primary screen, YJM789 clinical isolate, OD600, 24 h (AID 1089);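 also: growth of clinical yeast isolate S. cerevisiae YJM 789 seeded 1000 cells per well; test concentration not given here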; conditions: S. cerevisiae YJM789 growth, higher = more signal, called active from +8 up or from −8 down
[13] = fission yeast growth modulation, primary screen, strain 972, OD600, 24 h, no modulator (AID 1090);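 also: basal condition with compound alone and no growth modifier present; test concentration not given here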; conditions: S. pombe 972 growth, higher = more signal, called active from +8 up or from −8 down
[14] = S. cerevisiae growth modulation with rapamycin, primary screen, strain BY4716, OD600, 96 h (AID 1091); conditions: higher = more signal, called active from +8 up or from −8 down; also: test concentration not given here
[15] = target: Torsin-1A-interacting protein 2 (Homo sapiens) (UniProt Q8NFQ8); experiment: LULL1 binders on small-molecule microarray, primary screen, cell lysate, human LULL1 lysate, 635/667 nm fluorescence (AID 1092); conditions: hLULL1 lysate binding, 635 nm fluorescence, higher = more signal;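 also: probe is lysate of COS7 cells overexpressing human LULL1; score merges per-feature 667 nm fluorescence with signal-to-noise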
Chain of Torsin-1A-interacting protein 2 (Homo sapiens) (Q8NFQ8 whole entry, looked up): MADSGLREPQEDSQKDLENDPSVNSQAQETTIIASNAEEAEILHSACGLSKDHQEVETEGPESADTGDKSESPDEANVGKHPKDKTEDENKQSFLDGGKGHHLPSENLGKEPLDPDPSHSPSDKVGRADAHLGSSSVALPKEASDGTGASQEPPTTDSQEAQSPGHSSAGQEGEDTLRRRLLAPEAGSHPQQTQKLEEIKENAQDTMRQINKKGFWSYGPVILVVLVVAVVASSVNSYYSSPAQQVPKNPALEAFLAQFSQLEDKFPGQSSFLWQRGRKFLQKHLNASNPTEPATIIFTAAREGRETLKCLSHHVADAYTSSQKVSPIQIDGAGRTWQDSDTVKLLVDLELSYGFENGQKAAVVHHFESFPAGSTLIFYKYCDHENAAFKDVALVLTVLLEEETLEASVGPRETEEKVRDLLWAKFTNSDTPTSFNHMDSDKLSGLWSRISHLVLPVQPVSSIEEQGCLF

[16] = E. coli growth modulation, two-sided OD650, primary screen, E. coli filamentation project, strain DRC41, 24 h (AID 1093); conditions: OD650, 24 h, higher = more signal, called active from +8 up or from −8 down;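 also: MC1000 strain lacking acrAB efflux and sulA so SOS filamentation is blocked; test concentration not given here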
[17] = small-molecule microarray binders of probe aLefty2, primary screen, biochemical, biotinylated probe, 635/667 nm fluorescence (AID 1094); conditions: higher = more signal;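 also: score merges spot fluorescence near 667 nm with spot signal-to-noise ratio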
[18] = test system: Noggin (protein binding on small-molecule microarray); experiment: Noggin binders on small-molecule microarray, primary screen, biochemical, 635/667 nm fluorescence (AID 1095); conditions: 635 nm fluorescence, higher = more signal;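 also: score merges 667 nm feature fluorescence with signal to noise over triplicate slides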
[19] = target: Neurogenic locus notch homolog protein 3 (Homo sapiens) (UniProt Q9UM47); experiment: NOTCH3 binders on small-molecule microarray, primary screen, biochemical, 635/667 nm fluorescence (AID 1096); conditions: NOTCH3 binding, 635 nm fluorescence, higher = more signal
[20] = small-molecule microarray binders of probe aEGFR, primary screen, biochemical, biotinylated probe, 635/667 nm fluorescence (AID 1097); conditions: higher = more signal;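 also: probe is a biotinylated anti-EGFR antibody binding compounds printed on slides; score combines fluorescence near 667 nm and signal to noise of each spot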

Structure (SMILES): CS(=O)(=O)CCOC(=O)C1=CC(CCCO)=CC(c2cccs2)N(Cc2cccc(OC(F)(F)F)c2)C=C1C(=O)OCCS(C)(=O)=O (stereo not given)
- composite z-score [1]: -0.215
- composite z-score [2]: 1.76
- composite z-score [3]: -0.0753
- composite z-score [4]: 0.0557
- composite z-score [5]: 1.14
- composite z-score [6]: 1.8
- composite z-score [7]: 1.14
- z-score [8]: -0.176 (inactive)
- composite z-score [9]: 0.425
- composite z-score [10]: -0.191
- composite z-score [11]: 1.57
- z-score [12]: -0.522 (inactive)
- z-score [13]: -2.82 (inactive)
- z-score [14]: -1.34 (inactive)
- composite z-score [15]: 2.17
- z-score [16]: -0.0221 (inactive)
- composite z-score [17]: 0.0651
- composite z-score [18]: 0.025
- composite z-score [19]: 0.993
- composite z-score [20]: 0.0269

Structure (SMILES): CCOC(=O)NN=C1C[C@@H](O)[C@@H](O)[C@@H]2[C@@H]3C(=O)N(C4CCCCC4)C(=O)[C@@H]3CC[C@H]12
- composite z-score [1]: -0.242
- composite z-score [2]: 0.459
- composite z-score [3]: -0.067
- composite z-score [4]: 0.267
- composite z-score [5]: 0.932
- composite z-score [6]: 0.215
- composite z-score [7]: 0.444
- z-score [8]: 0.228 (inactive)
- composite z-score [9]: 0.142
- composite z-score [10]: -0.0994
- composite z-score [11]: 0.314
- z-score [12]: 0.351 (inactive)
- z-score [13]: 0.458 (inactive)
- z-score [14]: 0.529 (inactive)
- composite z-score [15]: 0.746
- z-score [16]: -0.931 (inactive)
- composite z-score [17]: -0.139
- composite z-score [18]: 0.315
- composite z-score [19]: 0.213
- composite z-score [20]: -0.0776

Structure (SMILES): COc1cccc([C@@H]2Oc3ccc(Br)cc3C(=O)[C@H]2O)c1
- composite z-score [1]: -0.614
- composite z-score [2]: 0.291
- composite z-score [3]: -0.0291
- composite z-score [4]: 0.783
- composite z-score [5]: 0.458
- composite z-score [6]: 0.297
- composite z-score [7]: 0.972
- z-score [8]: 3.62 (inactive)
- composite z-score [9]: 0.0846
- composite z-score [10]: 0.235
- composite z-score [11]: -0.366
- z-score [12]: -2.84 (inactive)
- z-score [13]: -10.6 (active)
- z-score [14]: -1.5 (inactive)
- composite z-score [15]: 1.49
- z-score [16]: 0.9 (inactive)
- composite z-score [17]: -0.0615
- composite z-score [18]: 1.13
- composite z-score [19]: 0.834
- composite z-score [20]: -0.0828

Structure (SMILES): C[C@@H]1CC[C@H]2C(=O)O[C@H](COc3ccc(C(C)(C)C)cc3)CN2[C@H]1c1ccc(Br)cc1
- composite z-score [1]: -0.417
- composite z-score [2]: -0.16
- composite z-score [3]: -0.026
- composite z-score [4]: -0.0359
- composite z-score [5]: 0.111
- composite z-score [6]: 0.536
- composite z-score [7]: -0.414
- z-score [8]: 0.414 (inactive)
- composite z-score [9]: -0.0273
- composite z-score [10]: -0.0296
- composite z-score [11]: -0.59
- z-score [12]: 1.55 (inactive)
- z-score [13]: 0.406 (inactive)
- z-score [14]: 1.4 (inactive)
- composite z-score [15]: -0.121
- z-score [16]: -0.756 (inactive)
- composite z-score [17]: -0.291
- composite z-score [18]: -0.273
- composite z-score [19]: -0.428
- composite z-score [20]: -0.122

Structure (SMILES): CCCNC(=O)[C@@H]1c2ccccc2C(=O)N(c2ccc(C)cn2)[C@H]1c1ccc(CO)cc1
- composite z-score [1]: 0.901
- composite z-score [2]: 0.0211
- composite z-score [3]: -0.176
- composite z-score [4]: -0.857
- composite z-score [5]: -1.01
- composite z-score [6]: -0.465
- composite z-score [7]: 1.4
- z-score [8]: 0.213 (inactive)
- composite z-score [9]: -0.348
- composite z-score [10]: -0.258
- composite z-score [11]: 0.129
- z-score [12]: -1.03 (inactive)
- z-score [13]: -0.144 (inactive)
- z-score [14]: -0.926 (inactive)
- composite z-score [15]: 0.553
- z-score [16]: -0.0365 (inactive)
- composite z-score [17]: -0.0769
- composite z-score [18]: -1.08
- composite z-score [19]: -0.798
- composite z-score [20]: -0.299

Structure (SMILES): O=C(CS)NCCCCCNC(=O)[C@@H]1C[C@@H]2C(=O)N[C@@H](Cc3ccccc3)C(=O)N2[C@@H]1c1ccc(O)cc1
- composite z-score [1]: 0.154
- composite z-score [2]: 0.524
- composite z-score [3]: -0.0766
- composite z-score [4]: 0.435
- composite z-score [5]: -0.138
- composite z-score [6]: 0.67
- composite z-score [7]: 1.36
- z-score [8]: 1.2 (inactive)
- composite z-score [9]: 0.0658
- composite z-score [10]: -0.0994
- composite z-score [11]: 1.47
- z-score [12]: 0.176 (inactive)
- z-score [13]: -0.321 (inactive)
- z-score [14]: 0.858 (inactive)
- composite z-score [15]: 3.06
- z-score [16]: 1.28 (inactive)
- composite z-score [17]: -0.0687
- composite z-score [18]: -0.306
- composite z-score [19]: 0.373
- composite z-score [20]: -0.104

Structure (SMILES): COC(=O)[C@@H]1CC[C@H](C)[C@@H](c2ccc(C)cc2)N1C(=O)c1ccc(C=NOC[C@@H](O)COCc2ccco2)cc1
- composite z-score [1]: 0.852
- composite z-score [2]: 0.239
- composite z-score [3]: -0.226
- composite z-score [4]: -0.58
- composite z-score [5]: -1.83
- composite z-score [6]: -0.96
- composite z-score [7]: -1.04
- z-score [8]: 0.495 (inactive)
- composite z-score [9]: -0.72
- composite z-score [10]: -0.137
- composite z-score [11]: -2.07
- z-score [12]: -1.45 (inactive)
- z-score [13]: 0.165 (inactive)
- z-score [14]: -0.71 (inactive)
- composite z-score [15]: -1.69
- z-score [16]: 1.47 (inactive)
- composite z-score [17]: 0.0179
- composite z-score [18]: -1.01
- composite z-score [19]: -3.12
- composite z-score [20]: -0.0868

Structure (SMILES): C[C@H](c1ccccc1)N1C(=O)[C@H]2[C@H]3[C@H](O)[C@H](O)CC(=O)[C@@H]3CC[C@H]2C1=O
- composite z-score [1]: -0.019
- composite z-score [2]: 0.242
- composite z-score [3]: -0.0675
- composite z-score [4]: 0.341
- composite z-score [5]: 0.433
- composite z-score [6]: -0.117
- composite z-score [7]: 0.263
- z-score [8]: -0.243 (inactive)
- composite z-score [9]: 0.0924
- composite z-score [10]: 0.0274
- composite z-score [11]: 0.27
- z-score [12]: -0.228 (inactive)
- z-score [13]: -0.522 (inactive)
- z-score [14]: -0.478 (inactive)
- composite z-score [15]: 0.685
- z-score [16]: -0.417 (inactive)
- composite z-score [17]: -0.226
- composite z-score [18]: 0.245
- composite z-score [19]: 0.419
- composite z-score [20]: 0.221

Structure (SMILES): C[C@@H]1C=CCC(=O)OC[C@H](C)C(=O)OC[C@H]2O[C@H]1C=C[C@H]2O
- composite z-score [1]: -0.414
- composite z-score [2]: 0.304
- composite z-score [3]: 0.0033
- composite z-score [4]: 0.44
- composite z-score [5]: 0.112
- composite z-score [6]: -0.175
- composite z-score [7]: 0.615
- z-score [8]: -0.538 (inactive)
- composite z-score [9]: 0.512
- composite z-score [10]: 0.106
- composite z-score [11]: 0.047
- z-score [12]: 1.1 (inactive)
- z-score [13]: -2.02 (inactive)
- z-score [14]: 0.614 (inactive)
- composite z-score [15]: 0.429
- z-score [16]: 0.0861 (inactive)
- composite z-score [17]: -0.18
- composite z-score [18]: 1.31
- composite z-score [19]: 0.272
- composite z-score [20]: -0.0039

Structure (SMILES): CC(CCC(=O)OC[C@H]1O[C@H](C#Cc2ccccc2)C=C[C@@H]1Oc1ccc(C)cc1)=NOC[C@@H](O)[C@H]1O[C@@H]2OC(C)(C)O[C@@H]2[C@H]1O
- composite z-score [1]: -0.378
- composite z-score [2]: -0.587
- composite z-score [3]: -0.229
- composite z-score [4]: -0.44
- composite z-score [5]: -0.836
- composite z-score [6]: -0.116
- composite z-score [7]: -0.0458
- z-score [8]: 0.0054 (inactive)
- composite z-score [9]: -0.865
- composite z-score [10]: -0.172
- composite z-score [11]: -0.753
- z-score [12]: 0.349 (inactive)
- z-score [13]: -0.0762 (inactive)
- z-score [14]: 0.823 (inactive)
- composite z-score [15]: 0.563
- z-score [16]: 0.142 (inactive)
- composite z-score [17]: -0.352
- composite z-score [18]: -0.333
- composite z-score [19]: -1.74
- composite z-score [20]: -0.342
